The values below come from PubChem BioAssay (EPA / NIEHS).

What all share (settings): mRNA level, 48 h; actives raise or lower the signal
Read-out in assay [1]: Paternally Expressed 10 (PEG10), PEG10 (gene 23089)
Description: LTEA_HepaRG_PEG10: Life Technologies and Expression Analysis (LTEA) Assay for Paternally Expressed 10 (PEG10) using HepaRG (AID 2283520).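 As to AC50: differentiated HepaRG human liver cells in serum-free induction medium with 0.5% DMSO; PEG10 transcript by qRT-PCR normalised to ACTB GAPDH and POLR2A.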 The essentials:
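Human HepaRG cultures are dosed for 48 h across an eight-point half-log series starting at 100 uM, with 0.5% DMSO as vehicle and baseline. Gain or loss of PEG10 transcript is measured by qRT-PCR and fitted in both directions.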

Read-out in assay [2]: Nuclear factor NF-kappa-B p105 subunit (Homo sapiens) (UniProt P19838)
Description: LTEA_HepaRG_NFKB1: Life Technologies and Expression Analysis (LTEA) Assay for Nuclear Factor Kappa B Subunit 1 (NFKB1) using HepaRG (AID 2283521).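 Also: differentiated human HepaRG liver cells in serum-free induction medium; TaqMan qRT-PCR transcript normalised to ACTB GAPDH and POLR2A housekeeping genes.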 A digest of the protocol:
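HepaRG, 48 h exposure; 8-pt half-log series from 100 uM in 0.5% DMSO; duplicates. Readout: NFKB1 mRNA by qRT-PCR (Fluidigm arrays), housekeeping-normalized. Gain/loss fit vs DMSO baseline.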

Read-out in assay [3]: Protein phosphatase 2A (PPP2R4), PTPA (gene 5524)
Description: LTEA_HepaRG_PPP2R4: Life Technologies and Expression Analysis (LTEA) Assay for Protein phosphatase 2A (PPP2R4) using HepaRG (AID 2283522). The essentials:
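Cells were plated, cultured 48 h, switched to serum-free induction medium, then dosed for 48 h (8 points, max 100 uM, 0.5% DMSO). RNA was isolated and PPP2R4 expression measured by TaqMan qRT-PCR.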

Read-out in assay [4]: Phosphatase and tensin (PTEN), PTEN (gene 5728)
Put plainly: LTEA_HepaRG_PTEN: Life Technologies and Expression Analysis (LTEA) Assay for Phosphatase and tensin (PTEN) using HepaRG (AID 2283523). A digest of the protocol: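 HepaRG, 48 h exposure, 8-pt half-log series from 100 uM top, 0.5% DMSO vehicle, duplicates. Readout: Fluidigm qRT-PCR of PTEN transcript; housekeeping normalization (ACTB, GAPDH, POLR2A). Gain or loss fitted relative to DMSO baseline.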

Read-out in assay [5]: solute carrier (SLC22A1), SLC22A1 (gene 6580)
Put plainly: LTEA_HepaRG_SLC22A1: Life Technologies and Expression Analysis (LTEA) Assay for solute carrier (SLC22A1) using HepaRG (AID 2283524).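 As to AC50: differentiated human HepaRG liver cells in serum-free induction medium.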 A digest of the protocol:
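qRT-PCR readout (TaqMan, Fluidigm arrays) of SLC22A1 transcript, normalized to three housekeeping genes; bidirectional curve fit relative to 0.5% DMSO vehicle. Differentiated human HepaRG cells, 48 h chemical exposure, top concentration 100 uM, half-log steps, eight points.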

Read-out in assay [6]: Pyruvate Dehydrogenase Kinase 4 (PDK4), PDK4 (gene 5166)
Put plainly: LTEA_HepaRG_PDK4: Life Technologies and Expression Analysis (LTEA) Assay for Pyruvate Dehydrogenase Kinase 4 (PDK4) using HepaRG (AID 2283525). The essentials:
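HepaRG (human liver line), 48 h chemical exposure, 8-pt half-log CRC top 100 uM, 0.5% DMSO vehicle, duplicates. Readout: TaqMan qRT-PCR of PDK4 mRNA, housekeeping-normalized; gain/loss fit relative to DMSO baseline.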

Read-out in assay [7]: Nuclear factor erythroid 2-related factor 2 (Homo sapiens) (UniProt Q16236)
Description: LTEA_HepaRG_NFE2L2: Life Technologies and Expression Analysis (LTEA) Assay for Nuclear factor erythroid 2-related factor 2 (NFE2L2) Transcription Factor using HepaRG (AID 2283527).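 Also: TaqMan qRT-PCR transcript level normalised to ACTB GAPDH and POLR2A housekeeping genes.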 A digest of the protocol:
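HepaRG, 48 h dosing, 8-pt half-log series from 100 uM in 0.5% DMSO, duplicates. Read-out: NFE2L2 mRNA by qRT-PCR (ACTB/GAPDH/POLR2A normalization). Bidirectional curve fit vs DMSO baseline.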

Read-out in assay [8]: succinate dehydrogenase complex iron sulfur subunit B (SDHB), SDHB (gene 6390)
Put plainly: LTEA_HepaRG_SDHB: Life Technologies and Expression Analysis (LTEA) Assay for succinate dehydrogenase complex iron sulfur subunit B (SDHB) using HepaRG (AID 2283528). The essentials: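 Readout is SDHB transcript level by qRT-PCR, normalised to three housekeeping genes and fitted bidirectionally against 0.5% DMSO vehicle. Human HepaRG cells were treated for 48 h at up to 100 uM.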

Read-out in assay [9]: solute carrier (SLCO1B1), SLCO1B1 (gene 10599)
Description: LTEA_HepaRG_SLCO1B1: Life Technologies and Expression Analysis (LTEA) Assay for solute carrier (SLCO1B1) using HepaRG (AID 2283530). A digest of the protocol:
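HepaRG, serum-free induction medium, 48 h dosing, 8-pt half-log from 100 uM, 0.5% DMSO vehicle, duplicates. Readout: SLCO1B1 mRNA, qRT-PCR, ACTB/GAPDH/POLR2A normalization; up or down fit vs DMSO.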

Read-out in assay [10]: sulfotransferase 2A1 (SULT2A1), SULT2A1 (gene 6822)
Description: LTEA_HepaRG_SULT2A1: Life Technologies and Expression Analysis (LTEA) Assay for sulfotransferase 2A1 (SULT2A1) using HepaRG (AID 2283531). A digest of the protocol: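 Transcript levels of SULT2A1, quantified by qRT-PCR and normalized to three housekeeping genes, serve as the readout. Human HepaRG cultures receive test chemicals for 48 h at up to 100 uM in half-log steps, with 0.5% DMSO vehicle.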

Read-out in assay [11]: Transforming Growth Factor (TGFA), TGFA (gene 7039)
Description: LTEA_HepaRG_TGFA: Life Technologies and Expression Analysis (LTEA) Assay for Transforming Growth Factor (TGFA) using HepaRG (AID 2283532). The essentials:
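qRT-PCR read-out of TGFA transcript, normalized to three housekeeping genes, fitted bidirectionally against 0.5% DMSO baseline. Human HepaRG cultures received chemicals for 48 h at eight half-log concentrations, top 100 uM.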

Read-out in assay [12]: Transforming Growth Factor (TGFB1), TGFB1 (gene 7040)
Description: LTEA_HepaRG_TGFB1: Life Technologies and Expression Analysis (LTEA) Assay for Transforming Growth Factor (TGFB1) Transporter using HepaRG (AID 2283533). A digest of the protocol: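 HepaRG, 48 h post-plating, switched to serum-free induction medium; chemicals 100 uM top, half-log, 8 pts, 0.5% DMSO, dup; 48 h exposure; RNA → Fluidigm TaqMan qRT-PCR; norm ACTB/GAPDH/POLR2A; bidirectional fit vs DMSO.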

Read-out in the next assay: TIMP1, TIMP1 (gene 7076)
Put plainly: LTEA_HepaRG_TIMP1: Life Technologies and Expression Analysis (LTEA) Assay for TIMP1 using HepaRG (AID 2283534). A digest of the protocol: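 Readout is TIMP1 mRNA level measured by qRT-PCR and normalized to three housekeeping genes. Human HepaRG cells were treated for 48 h in duplicate at eight concentrations up to 100 uM (0.5% DMSO); gain or loss fitted against DMSO.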

Read-out in assay [13]: Tumor necrosis factor receptor 1 (TNFRSF1A), TNFRSF1A (gene 7132)
Description: LTEA_HepaRG_TNFRSF1A: Life Technologies and Expression Analysis (LTEA) Assay for Tumor necrosis factor receptor 1 (TNFRSF1A) using HepaRG (AID 2283535). A digest of the protocol: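 Read-out is TNFRSF1A transcript level by TaqMan qRT-PCR, normalized to three housekeeping genes, scored as gain or loss of signal versus 0.5% DMSO. Human HepaRG cells received test chemicals for 48 h at up to 100 uM (half-log series).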

Read-out in assay [14]: Thyroid Hormone Responsive (THRSP), THRSP (gene 7069)
Put plainly: LTEA_HepaRG_THRSP: Life Technologies and Expression Analysis (LTEA) Assay for Thyroid Hormone Responsive (THRSP) using HepaRG (AID 2283536). A digest of the protocol: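 qRT-PCR read-out (Fluidigm TaqMan), housekeeping-normalized (ACTB/GAPDH/POLR2A). HepaRG, 48 h chemical exposure, 8-pt half-log series from 100 uM in 0.5% DMSO, duplicates. Bidirectional curve fit vs 0.5% DMSO baseline.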

Read-out in assay [15]: Cellular tumor antigen p53 (Homo sapiens) (UniProt P04637)
Put plainly: LTEA_HepaRG_TP53: Life Technologies and Expression Analysis (LTEA) Assay for Tumor Protein P53 (TP53) using HepaRG (AID 2283537). A digest of the protocol:
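Read-out is TP53 transcript level by microfluidic qRT-PCR, normalised to three housekeeping genes and fitted bidirectionally against DMSO. Human HepaRG cells received compounds for 48 h, highest concentration 100 uM.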

Read-out in assay [16]: UDP glucuronosyltransferase (UGT1A1), UGT1A1 (gene 54658)
Put plainly: LTEA_HepaRG_UGT1A1: Life Technologies and Expression Analysis (LTEA) Assay for UDP glucuronosyltransferase (UGT1A1) using HepaRG (AID 2283538). The essentials: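 Cells are plated, cultured 48 h, switched to serum-free induction medium, then dosed 48 h at eight concentrations (max 100 uM, 0.5% DMSO). RNA is isolated and UGT1A1 expression measured by qRT-PCR; changes versus DMSO are fitted in both directions.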

Read-out in assay [17]: UDP glucuronosyltransferase (UGT1A6), UGT1A6 (gene 54578)
Put plainly: LTEA_HepaRG_UGT1A6: Life Technologies and Expression Analysis (LTEA) Assay for UDP glucuronosyltransferase (UGT1A6) using HepaRG (AID 2283539). A digest of the protocol:
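HepaRG, 48 h post-plating switch to serum-free induction medium; chemical 48 h, 100 uM top, half-log x8, duplicate, 0.5% DMSO. Phenobarbital 1mM induction control. UGT1A6 mRNA by TaqMan qRT-PCR; gain/loss fit vs DMSO.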

Read-out in assay [18]: Signal transducer and activator of transcription 3 (Homo sapiens) (UniProt P40763)
Put plainly: LTEA_HepaRG_STAT3: Life Technologies and Expression Analysis (LTEA) Assay for Signal transducer and activator of transcription (STAT3) using HepaRG (AID 2283529). A digest of the protocol:
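HepaRG, 48 h exposure, 8-pt half-log series (top 100 uM), 0.5% DMSO vehicle, duplicates. Readout: STAT3 transcript by Fluidigm qRT-PCR, housekeeping-normalized; bidirectional fit vs DMSO baseline.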

Read-out in assay [19]: NAD(P)H dehydrogenase [quinone] 1 (NQO1), NQO1 (gene 1728)
Description: LTEA_HepaRG_NQO1: Life Technologies and Expression Analysis (LTEA) Assay for NAD(P)H dehydrogenase [quinone] 1 (NQO1) using HepaRG (AID 2283526). A digest of the protocol: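 Transcript induction or suppression is quantified by qRT-PCR in human HepaRG liver cells dosed for 48 hours. Eight half-log concentrations topping at 100 uM are used, with 0.5% DMSO as vehicle and baseline.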

Structures are written as SMILES. Activity calls are given as the source filed them. The calls were made as follows: active = hit-call score of the fitted dose curve at least 0.9, where 1 is the maximum; inactive = score below 0.9.

Chain of Cellular tumor antigen p53 (Homo sapiens) (P04637 whole entry, looked up): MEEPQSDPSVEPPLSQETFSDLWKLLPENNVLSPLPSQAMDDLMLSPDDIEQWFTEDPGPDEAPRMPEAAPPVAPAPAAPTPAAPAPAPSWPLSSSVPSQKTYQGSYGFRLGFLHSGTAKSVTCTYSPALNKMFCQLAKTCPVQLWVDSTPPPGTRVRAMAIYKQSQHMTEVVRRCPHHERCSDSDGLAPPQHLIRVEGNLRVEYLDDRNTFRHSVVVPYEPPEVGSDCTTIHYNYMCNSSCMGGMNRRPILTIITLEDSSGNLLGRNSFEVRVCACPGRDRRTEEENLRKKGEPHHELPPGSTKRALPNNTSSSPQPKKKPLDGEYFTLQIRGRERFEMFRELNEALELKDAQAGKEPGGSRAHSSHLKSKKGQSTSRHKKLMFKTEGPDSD
Chain of Nuclear factor NF-kappa-B p105 subunit (Homo sapiens) (P19838 whole entry, looked up): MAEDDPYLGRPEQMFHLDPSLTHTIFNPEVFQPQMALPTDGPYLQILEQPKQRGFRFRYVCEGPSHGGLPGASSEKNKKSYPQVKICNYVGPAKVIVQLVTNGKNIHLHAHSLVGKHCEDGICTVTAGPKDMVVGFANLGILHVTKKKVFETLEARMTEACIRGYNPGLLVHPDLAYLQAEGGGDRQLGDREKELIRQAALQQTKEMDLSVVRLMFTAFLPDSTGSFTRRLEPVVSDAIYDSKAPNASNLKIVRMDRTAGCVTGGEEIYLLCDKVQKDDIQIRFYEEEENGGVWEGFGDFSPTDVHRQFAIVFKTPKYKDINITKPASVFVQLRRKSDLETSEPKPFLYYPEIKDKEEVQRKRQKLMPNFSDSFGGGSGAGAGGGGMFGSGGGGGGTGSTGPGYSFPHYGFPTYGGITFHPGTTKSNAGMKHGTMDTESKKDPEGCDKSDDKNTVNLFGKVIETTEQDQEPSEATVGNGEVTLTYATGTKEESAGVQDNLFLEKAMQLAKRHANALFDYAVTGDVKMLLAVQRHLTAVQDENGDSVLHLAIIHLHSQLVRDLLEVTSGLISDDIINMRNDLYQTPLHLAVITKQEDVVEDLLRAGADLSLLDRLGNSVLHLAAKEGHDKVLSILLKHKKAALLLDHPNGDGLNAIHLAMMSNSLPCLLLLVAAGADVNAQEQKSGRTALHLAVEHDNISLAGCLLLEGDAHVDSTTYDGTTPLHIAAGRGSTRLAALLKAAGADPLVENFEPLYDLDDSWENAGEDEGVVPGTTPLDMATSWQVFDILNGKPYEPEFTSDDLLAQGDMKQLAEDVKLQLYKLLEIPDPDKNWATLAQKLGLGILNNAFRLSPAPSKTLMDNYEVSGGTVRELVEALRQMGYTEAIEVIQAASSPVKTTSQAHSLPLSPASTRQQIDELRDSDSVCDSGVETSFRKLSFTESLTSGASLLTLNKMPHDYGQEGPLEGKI
Chain of Nuclear factor erythroid 2-related factor 2 (Homo sapiens) (Q16236 whole entry, looked up): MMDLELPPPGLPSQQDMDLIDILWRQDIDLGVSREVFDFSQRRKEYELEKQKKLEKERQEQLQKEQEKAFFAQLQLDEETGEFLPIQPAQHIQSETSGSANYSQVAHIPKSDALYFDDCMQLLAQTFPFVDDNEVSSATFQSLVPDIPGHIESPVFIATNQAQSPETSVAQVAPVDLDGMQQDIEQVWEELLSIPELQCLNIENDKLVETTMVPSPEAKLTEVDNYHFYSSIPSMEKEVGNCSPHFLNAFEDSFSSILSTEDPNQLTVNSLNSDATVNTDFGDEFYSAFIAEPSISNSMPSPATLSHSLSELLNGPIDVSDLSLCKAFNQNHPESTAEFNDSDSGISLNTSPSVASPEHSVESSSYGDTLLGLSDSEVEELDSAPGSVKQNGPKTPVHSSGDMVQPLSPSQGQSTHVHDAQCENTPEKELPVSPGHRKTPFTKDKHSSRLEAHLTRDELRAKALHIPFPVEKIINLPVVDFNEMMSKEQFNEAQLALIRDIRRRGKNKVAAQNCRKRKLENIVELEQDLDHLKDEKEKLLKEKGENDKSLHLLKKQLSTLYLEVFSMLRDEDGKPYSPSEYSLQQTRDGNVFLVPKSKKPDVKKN
Chain of Signal transducer and activator of transcription 3 (Homo sapiens) (P40763 whole entry, looked up): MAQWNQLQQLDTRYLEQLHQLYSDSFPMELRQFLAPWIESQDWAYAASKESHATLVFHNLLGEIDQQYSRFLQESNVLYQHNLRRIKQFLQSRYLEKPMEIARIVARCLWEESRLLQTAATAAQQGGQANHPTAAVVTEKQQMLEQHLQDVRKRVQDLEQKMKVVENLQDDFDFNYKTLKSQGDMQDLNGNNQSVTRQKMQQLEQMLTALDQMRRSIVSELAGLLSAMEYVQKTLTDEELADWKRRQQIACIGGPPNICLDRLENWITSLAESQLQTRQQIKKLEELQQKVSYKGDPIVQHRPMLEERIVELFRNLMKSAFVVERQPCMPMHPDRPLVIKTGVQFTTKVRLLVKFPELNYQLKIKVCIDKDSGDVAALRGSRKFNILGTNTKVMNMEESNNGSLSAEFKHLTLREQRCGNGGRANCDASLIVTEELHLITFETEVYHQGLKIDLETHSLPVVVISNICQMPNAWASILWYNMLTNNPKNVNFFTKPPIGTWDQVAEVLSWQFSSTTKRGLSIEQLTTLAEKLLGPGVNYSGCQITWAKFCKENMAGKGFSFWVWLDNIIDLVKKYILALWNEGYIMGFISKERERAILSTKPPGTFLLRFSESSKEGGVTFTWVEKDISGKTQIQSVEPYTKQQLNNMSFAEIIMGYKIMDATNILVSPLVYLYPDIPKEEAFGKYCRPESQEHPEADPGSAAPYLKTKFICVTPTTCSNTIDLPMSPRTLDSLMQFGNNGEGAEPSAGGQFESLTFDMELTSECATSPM

Regarding `Cc1ccc2oc(CN(Cc3ccccc3)C(=O)Nc3c(F)cc(F)cc3F)c(-c3ccc(Cl)cc3)c2c1`, the outcome in assay [1], in assay [2], in assay [3], in assay [4], in [6] and in [7] was inactive. Further, the outcome in assay [8] was “inactive”; in assay [9], “inactive”; in [10], “inactive”; in assay [11], “inactive”; in [12], “inactive”; with TIMP1, TIMP1 (gene 7076) it was “inactive”. Further, the molecule was classed as inactive in assay [13], in assay [14], in assay [16] and in assay [17]. Besides, the AC50 in assay [5] and in assay [15] was 44.2 µM (active) each time.
As for `CCCCCCCCOC(=O)c1cc(O)c(O)c(O)c1`, the molecule was classed as inactive in assay [1], in assay [2], in assay [3], in assay [4], in [5] and in [6]. Also, the molecule was classed as inactive in assay [7], in assay [8], in assay [18], in assay [9], in [10] and in [11]. Further, the outcome in [12] is “inactive”; with TIMP1, TIMP1 (gene 7076), “inactive”; in assay [13] it was “inactive”; in assay [14] it was “inactive”; in assay [15], “inactive”; in [16], “inactive”. Besides, the outcome in assay [17] was inactive.
`COc1cccc([C@H](O)C2CCN(CCc3ccc(F)cc3)CC2)c1OC`: the AC50 in assay [1] was 9.92 µM (active). Moreover, the call in assay [2], in assay [3], in assay [4], in [5], in assay [19] and in assay [7] was inactive. The molecule was called inactive in assay [8], in assay [18], in assay [9], in assay [10], in [11] and in [12]. Moreover, the outcome was “inactive” with TIMP1, TIMP1 (gene 7076); “inactive” in assay [13]; “inactive” in [14]; “inactive” in [15]; “inactive” in [16]; “inactive” in assay [17].
